The supplement of paper PMC10849652
About 7,900 targets were measured; listed, in parts, are those with a hit and a random draw of the rest. About 0.6% of all pairs of compound and target were hits.

Key:
Test in all cases: log2 fold change, soluble protein after heating vs DMSO (PISA); higher = thermal stabilisation; K562 cells, 10 uM, 30 min; active = over 0.2 and 3.5 SD of the protein, either way, in both replicates (recomputed)
[1] = compound: CC[C@@H]1C(=O)N(C)c2cnc(Nc3ccc(C(=O)NC4CCN(C)CC4)cc3OC)nc2N1C1CCCC1
In short: (§1)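 Soluble protein was quantified by TMTpro 16plex LC-MS/MS after channel sums were equalised. It was obtained as the supernatant after 21,000xg for 90 min from pooled aliquots of K562 cells (2×10^6 cells/mL, 10 μM compound, 30 min) heated for 3 min across 48°C-58°C and extracted in PBS with 0.5% NP-40 at 4°C. Thermal stability values are relative to control samples and come from duplicates. They are given as log2 fold changes.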

volasertib = compound: CC[C@@H]1C(=O)N(C)c2cnc(Nc3ccc(C(=O)N[C@H]4CC[C@H](N5CCN(CC6CC6)CC5)CC4)cc3OC)nc2N1C(C)C [volasertib]
In short: as §1

[2] = compound: CC[C@H](C)N1C=C(C2=C(C=C(C=C21)C3=CN=C(C=C3)N4CCNCC4)C(=O)NCC5=C(C=C(NC5=O)C)C)C
In short: as §1

epoxomicin = compound: CC[C@H](C)[C@@H](C(=O)N[C@@H]([C@@H](C)O)C(=O)N[C@@H](CC(C)C)C(=O)[C@]1(CO1)C)NC(=O)[C@H]([C@@H](C)CC)N(C)C(=O)C [epoxomicin]
In short: as §1

[3] = compound: CCn1c(C(=O)N(C2CC2)C2CC2)cc2c3c(ncn3C)c(Nc3cc(C)n(C)n3)nc21
In short: as §1

[4] = compound: CN(C)CC(=O)Nc1ccc2[nH]c(=O)c3ccccc3c2c1
In short: as §1

[5] = compound: CN1C2=C(C3=C1C(=O)N(N=C3)CC4=CC(=CC=C4)N)SC(=C2)S(=O)C
In short: as §1

[6] = compound: CCn1cc(-c2ccnc3[nH]c(-c4cccc(CN(C)C)c4)cc23)c(-c2ccc(NC(=O)N(C)C)cc2)n1
In short: as §1

rosiglitazone = compound: CN(CCOC1=CC=C(C=C1)C[C@H]2C(=O)NC(=O)S2)C3=CC=CC=N3 (racemic) [rosiglitazone]
In short: as §1

[7] = compound: CN1CCC(CNc2ccc3ncc(-c4cccc(OC(F)(F)F)c4)n3n2)CC1
In short: as §1

Measured: log2 fold change

FCHO1 (UniProt O14526)
active: volasertib -0.768
inactive: [1] -0.186 | [2] 0.168 | epoxomicin 0.05 | [3] 0.067 | [4] 0.112 | [5] 0.025

HNRNPK isoform 3 (UniProt P61978)
inactive: [1] 0.121 | [2] -0.062 | epoxomicin -0.035 | [3] 0.034 | [6] 0.032 | [4] 0.012 | rosiglitazone -0.035 | [5] -0.057 | [7] 0.076

GEMIN2 (UniProt O14893)
Sequence of UniProt O14893 (O14893 whole entry, looked up): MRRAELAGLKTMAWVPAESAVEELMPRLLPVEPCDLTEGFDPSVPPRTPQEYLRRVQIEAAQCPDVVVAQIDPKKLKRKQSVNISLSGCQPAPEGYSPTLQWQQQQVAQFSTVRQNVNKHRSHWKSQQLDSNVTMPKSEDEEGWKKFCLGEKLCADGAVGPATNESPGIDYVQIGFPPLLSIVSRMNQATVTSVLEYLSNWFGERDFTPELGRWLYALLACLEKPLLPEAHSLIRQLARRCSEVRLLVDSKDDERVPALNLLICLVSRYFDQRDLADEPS
inactive: [1] -0.203 | volasertib -0.061 | [2] -0.057 | epoxomicin 0.011 | [6] 0.013 | [4] 0.019 | rosiglitazone 0.059 | [5] 0.101 | [7] 0.031

FIBP (UniProt O43427)
Sequence of UniProt O43427 (O43427 whole entry, looked up): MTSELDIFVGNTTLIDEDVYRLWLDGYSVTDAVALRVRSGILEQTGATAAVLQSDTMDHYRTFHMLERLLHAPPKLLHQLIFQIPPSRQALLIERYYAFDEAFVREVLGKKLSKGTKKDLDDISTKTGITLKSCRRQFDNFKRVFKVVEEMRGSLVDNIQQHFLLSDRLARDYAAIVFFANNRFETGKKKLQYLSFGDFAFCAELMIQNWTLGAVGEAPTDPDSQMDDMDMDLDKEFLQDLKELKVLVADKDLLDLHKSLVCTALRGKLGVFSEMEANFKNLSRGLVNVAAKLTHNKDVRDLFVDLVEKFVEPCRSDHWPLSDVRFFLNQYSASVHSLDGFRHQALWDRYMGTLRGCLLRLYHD
inactive: [1] 0.164 | volasertib -0.093 | epoxomicin -0.023 | [3] -0.026 | [6] -0.023 | [4] -0.043 | rosiglitazone -0.012 | [5] -0.072 | [7] -0.229

GTPBP6 (UniProt O43824)
inactive: [1] -0.07 | [2] -0.041 | epoxomicin 0.026 | [3] 0.025 | [6] -0.079 | [4] 0.034 | rosiglitazone 0.299 | [5] -0.13 | [7] -0.007

GOPC (UniProt Q9HD26)
inactive: volasertib -0.015 | [2] 0.022 | epoxomicin -0.053 | [3] 0 | [6] 0.149 | [4] 0.056 | rosiglitazone -0.06 | [5] 0.153 | [7] 0.485

GOLGA8R (UniProt I6L899)
Sequence of UniProt I6L899 (I6L899 whole entry, looked up): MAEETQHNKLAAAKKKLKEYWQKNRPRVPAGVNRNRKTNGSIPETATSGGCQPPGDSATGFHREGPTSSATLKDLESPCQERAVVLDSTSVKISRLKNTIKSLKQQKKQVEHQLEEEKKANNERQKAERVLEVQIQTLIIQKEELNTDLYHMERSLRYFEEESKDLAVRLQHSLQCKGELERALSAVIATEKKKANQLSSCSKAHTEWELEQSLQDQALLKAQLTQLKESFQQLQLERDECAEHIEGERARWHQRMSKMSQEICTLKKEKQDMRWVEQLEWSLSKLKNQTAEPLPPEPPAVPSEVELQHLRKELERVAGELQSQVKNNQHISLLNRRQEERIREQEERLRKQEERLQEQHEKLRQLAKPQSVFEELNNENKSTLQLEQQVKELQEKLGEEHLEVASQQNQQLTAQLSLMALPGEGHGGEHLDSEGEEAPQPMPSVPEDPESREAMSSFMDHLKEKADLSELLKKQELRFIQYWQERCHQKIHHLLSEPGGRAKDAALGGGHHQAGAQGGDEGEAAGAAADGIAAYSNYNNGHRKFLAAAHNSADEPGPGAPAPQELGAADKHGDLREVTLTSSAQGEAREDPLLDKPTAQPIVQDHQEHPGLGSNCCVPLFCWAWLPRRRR
inactive: [1] -0.036 | volasertib -0.4 | [3] -0.233 | [6] -0.182 | [4] 0.191 | rosiglitazone 0.074 | [5] -0.003 | [7] -0.033

IDH3A isoform 2 (UniProt P50213)
inactive: [2] -0.056 | [3] -0.14 | rosiglitazone 0.003

GPD1 (UniProt P21695)
inactive: volasertib -0.161 | [2] 0 | epoxomicin -0.205 | [3] -0.23 | [6] -0.011 | [4] -0.045 | rosiglitazone 0.027 | [5] -0.126 | [7] -0.183

HDAC10 (UniProt Q969S8)
Sequence of UniProt Q969S8 (Q969S8 whole entry, looked up): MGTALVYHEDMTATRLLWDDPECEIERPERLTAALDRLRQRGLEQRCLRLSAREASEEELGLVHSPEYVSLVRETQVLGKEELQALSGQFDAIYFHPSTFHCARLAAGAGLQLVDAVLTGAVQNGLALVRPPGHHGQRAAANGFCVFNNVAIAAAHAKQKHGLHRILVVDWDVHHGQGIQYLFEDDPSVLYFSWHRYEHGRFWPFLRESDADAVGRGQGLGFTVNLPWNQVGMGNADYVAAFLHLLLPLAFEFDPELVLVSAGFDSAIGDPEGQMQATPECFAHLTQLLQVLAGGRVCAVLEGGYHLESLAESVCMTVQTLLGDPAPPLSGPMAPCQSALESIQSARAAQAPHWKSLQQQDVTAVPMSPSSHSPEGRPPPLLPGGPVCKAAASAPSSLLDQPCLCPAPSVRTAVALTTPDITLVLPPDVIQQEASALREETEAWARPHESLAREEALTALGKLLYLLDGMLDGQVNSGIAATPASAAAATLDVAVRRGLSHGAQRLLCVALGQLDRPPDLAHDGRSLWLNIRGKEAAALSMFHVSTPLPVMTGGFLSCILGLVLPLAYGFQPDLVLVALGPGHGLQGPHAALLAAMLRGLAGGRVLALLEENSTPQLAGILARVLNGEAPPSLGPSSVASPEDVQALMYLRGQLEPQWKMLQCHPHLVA
inactive: [1] -0.113 | volasertib -0.041 | [2] 0.028 | [3] -0.005 | [6] -0.179 | [4] 0.224 | rosiglitazone 0.12 | [5] -0.107 | [7] 0.055

FGG (UniProt P02679)
Sequence of UniProt P02679 (P02679 whole entry, looked up): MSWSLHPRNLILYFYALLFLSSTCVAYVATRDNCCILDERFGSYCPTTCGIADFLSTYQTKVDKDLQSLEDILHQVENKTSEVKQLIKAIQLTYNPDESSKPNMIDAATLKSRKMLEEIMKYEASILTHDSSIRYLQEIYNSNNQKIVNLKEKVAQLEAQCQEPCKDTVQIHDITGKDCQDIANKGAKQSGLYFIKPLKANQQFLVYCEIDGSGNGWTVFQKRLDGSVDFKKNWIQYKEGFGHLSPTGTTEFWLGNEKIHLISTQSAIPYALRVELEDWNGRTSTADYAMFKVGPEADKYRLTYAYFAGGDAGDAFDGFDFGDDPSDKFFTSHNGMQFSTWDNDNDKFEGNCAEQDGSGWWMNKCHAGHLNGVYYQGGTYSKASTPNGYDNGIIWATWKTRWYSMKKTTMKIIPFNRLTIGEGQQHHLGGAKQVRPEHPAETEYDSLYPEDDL
inactive: volasertib -0.042 | [6] 0.035 | [7] 0.137

GPNMB (UniProt Q14956)
inactive: [1] 0.206 | epoxomicin -0.191 | [3] 0.149

HBZ, A0A494C057
inactive: [1] 0.203 | [2] -0.079 | [3] -0.008 | rosiglitazone -0.188

FASTKD1 (UniProt Q53R41)
inactive: [1] -0.023 | [2] -0.088 | epoxomicin 0.155 | [3] -0.151 | [6] 0.051 | [4] 0.064 | rosiglitazone 0.014 | [5] 0.072 | [7] -0.188

FOXO3 (UniProt O43524)
Sequence of UniProt O43524 (O43524 whole entry, looked up): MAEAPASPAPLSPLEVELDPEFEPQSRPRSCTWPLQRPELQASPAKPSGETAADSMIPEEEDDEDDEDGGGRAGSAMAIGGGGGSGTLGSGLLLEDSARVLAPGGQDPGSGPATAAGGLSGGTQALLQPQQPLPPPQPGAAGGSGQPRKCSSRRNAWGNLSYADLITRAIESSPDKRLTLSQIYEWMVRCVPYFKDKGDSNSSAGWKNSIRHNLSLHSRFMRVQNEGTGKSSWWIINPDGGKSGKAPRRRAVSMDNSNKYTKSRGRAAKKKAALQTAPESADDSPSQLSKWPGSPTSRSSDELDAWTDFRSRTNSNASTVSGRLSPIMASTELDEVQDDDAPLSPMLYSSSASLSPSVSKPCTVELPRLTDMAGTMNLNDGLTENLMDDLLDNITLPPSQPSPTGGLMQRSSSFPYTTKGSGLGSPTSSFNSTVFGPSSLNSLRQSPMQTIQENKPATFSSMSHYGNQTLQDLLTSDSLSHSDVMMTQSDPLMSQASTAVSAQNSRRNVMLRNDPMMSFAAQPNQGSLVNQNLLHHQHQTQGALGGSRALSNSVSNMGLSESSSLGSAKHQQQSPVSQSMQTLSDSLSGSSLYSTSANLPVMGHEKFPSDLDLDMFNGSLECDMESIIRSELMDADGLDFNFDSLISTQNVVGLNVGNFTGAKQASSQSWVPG
inactive: [1] -0.092 | volasertib -0.061 | epoxomicin 0.007 | [3] -0.213 | [6] -0.004 | [4] 0.055 | [5] 0.158 | [7] -0.188

FAT2 (UniProt Q9NYQ8)
inactive: [1] 0.011 | volasertib 0.029 | epoxomicin -0.047 | [3] -0.183 | [6] -0.023 | [4] -0.06 | rosiglitazone -0.27 | [5] -0.023 | [7] 0.109

GNL3 (UniProt Q9BVP2)
Sequence of UniProt Q9BVP2 (Q9BVP2 whole entry, looked up): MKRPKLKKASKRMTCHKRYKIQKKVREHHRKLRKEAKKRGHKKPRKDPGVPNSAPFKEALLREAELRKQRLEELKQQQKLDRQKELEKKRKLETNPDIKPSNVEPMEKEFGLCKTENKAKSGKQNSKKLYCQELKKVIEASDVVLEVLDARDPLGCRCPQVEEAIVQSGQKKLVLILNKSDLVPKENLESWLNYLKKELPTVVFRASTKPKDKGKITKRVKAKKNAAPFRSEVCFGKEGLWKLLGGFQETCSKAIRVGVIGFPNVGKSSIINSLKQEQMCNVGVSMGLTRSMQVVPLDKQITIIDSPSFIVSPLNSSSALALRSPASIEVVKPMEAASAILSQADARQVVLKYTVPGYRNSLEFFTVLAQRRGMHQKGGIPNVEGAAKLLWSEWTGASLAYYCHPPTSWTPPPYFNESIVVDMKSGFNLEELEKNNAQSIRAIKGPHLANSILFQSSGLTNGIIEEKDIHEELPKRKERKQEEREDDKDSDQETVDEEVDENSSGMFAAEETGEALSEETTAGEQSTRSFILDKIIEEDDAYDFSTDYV
inactive: [1] 0.018 | [2] -0.197 | epoxomicin -0.06 | [6] 0.118 | [4] 0.002 | rosiglitazone 0.046 | [5] -0.103 | [7] 0.081

FUT8 (UniProt Q9BYC5)
inactive: [2] -0.042 | epoxomicin 0.002 | [3] 0.08 | [6] 0.06 | [4] 0.175 | rosiglitazone -0.001 | [5] -0.04 | [7] -0.057
active: [1] -0.327

GAB2 (UniProt Q9UQC2)
inactive: [1] -0.203 | volasertib -0.009 | epoxomicin 0.065 | [3] -0.085 | [6] 0.034 | [4] -0.016 | [5] 0.002 | [7] -0.458

IGF2 isoform 3 (UniProt P01344)
Sequence of UniProt P01344 (P01344 whole entry, looked up): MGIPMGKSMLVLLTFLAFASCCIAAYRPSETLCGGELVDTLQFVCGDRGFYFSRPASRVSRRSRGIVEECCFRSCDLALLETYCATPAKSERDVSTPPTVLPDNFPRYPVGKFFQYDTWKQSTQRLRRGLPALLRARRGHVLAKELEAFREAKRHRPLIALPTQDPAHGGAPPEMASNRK
inactive: [3] -0.395 | [4] -0.218 | [5] 0.135

FCF1 (UniProt Q9Y324)
inactive: [1] 0.095 | volasertib 0.108 | epoxomicin -0.003 | [6] 0.134 | [4] -0.041 | [5] 0.107 | [7] 0.219

FIZ1 (UniProt Q96SL8)
Sequence of UniProt Q96SL8 (Q96SL8 whole entry, looked up): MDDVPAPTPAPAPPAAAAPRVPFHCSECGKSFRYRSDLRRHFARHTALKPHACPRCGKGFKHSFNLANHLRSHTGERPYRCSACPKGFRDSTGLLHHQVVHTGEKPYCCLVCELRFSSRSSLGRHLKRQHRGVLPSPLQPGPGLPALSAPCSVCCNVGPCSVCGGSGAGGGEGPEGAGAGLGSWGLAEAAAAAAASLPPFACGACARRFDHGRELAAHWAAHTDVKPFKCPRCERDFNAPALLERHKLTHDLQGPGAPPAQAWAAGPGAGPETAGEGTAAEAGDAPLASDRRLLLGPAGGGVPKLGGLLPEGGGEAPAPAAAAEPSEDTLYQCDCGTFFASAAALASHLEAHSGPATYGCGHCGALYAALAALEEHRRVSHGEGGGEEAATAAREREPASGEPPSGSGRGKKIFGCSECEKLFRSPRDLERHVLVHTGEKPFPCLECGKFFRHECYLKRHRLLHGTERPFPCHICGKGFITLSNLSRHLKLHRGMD
inactive: [1] 0.169 | [2] 0.088 | epoxomicin -0.071 | [6] -0.125 | [4] -0.06 | [5] 0.138 | [7] 0.024

GLIPR2 (UniProt Q9H4G4)
Sequence of UniProt Q9H4G4 (Q9H4G4 whole entry, looked up): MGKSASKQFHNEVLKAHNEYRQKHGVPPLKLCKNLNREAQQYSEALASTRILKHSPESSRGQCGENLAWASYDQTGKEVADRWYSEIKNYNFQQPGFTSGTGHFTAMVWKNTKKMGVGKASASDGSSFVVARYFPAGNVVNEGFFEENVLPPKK
inactive: [1] -0.047 | volasertib 0.163 | epoxomicin -0.088 | [3] -0.041 | [6] -0.032 | [4] -0.117 | rosiglitazone 0.151 | [5] -0.084 | [7] -0.239

FBXO9 (UniProt Q9UK97)
Sequence of UniProt Q9UK97 (Q9UK97 whole entry, looked up): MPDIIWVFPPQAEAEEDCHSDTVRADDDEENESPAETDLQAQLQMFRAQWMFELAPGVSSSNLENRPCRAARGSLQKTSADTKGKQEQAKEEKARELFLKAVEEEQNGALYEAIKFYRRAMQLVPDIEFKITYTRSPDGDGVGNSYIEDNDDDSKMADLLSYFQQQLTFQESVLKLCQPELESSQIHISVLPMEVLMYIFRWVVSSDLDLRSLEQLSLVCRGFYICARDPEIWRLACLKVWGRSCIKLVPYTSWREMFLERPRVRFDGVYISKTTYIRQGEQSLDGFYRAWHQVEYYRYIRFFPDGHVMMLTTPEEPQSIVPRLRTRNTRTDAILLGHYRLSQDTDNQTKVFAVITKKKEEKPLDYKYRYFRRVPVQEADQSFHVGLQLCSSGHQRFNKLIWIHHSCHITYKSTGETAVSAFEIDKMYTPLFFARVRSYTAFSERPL
active: volasertib -0.545
inactive: [1] -0.17 | [2] 0.06 | [3] 0.086 | [6] 0.009 | [4] 0.097 | rosiglitazone 0.07 | [5] 0.045 | [7] 0.203
